In PubChem BioAssay (NCI):
This is part of a sample that, as a whole, favours compounds with a hit. Of some 83,000 tested, about 20% had one in any assay.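 Single-concentration screen, 48 h exposure, 96-well plates. Endpoint: percent growth. Below 10 = active.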 The source made the active and inactive calls.

Assays:
Experiment in all cases: NCI-60 one-dose screen, 48 h (100 = growth as untreated, 0 = no growth, -100 = all killed)
SK-MEL-2 melanoma = settings: 10 µM
SN12C renal = settings: 10 µM
UO-31 renal = settings: 10 µM
TK-10 renal = settings: 10 µM unless noted
ACHN renal = settings: 10 µM
CAKI-1 renal = settings: 10 µM
A498 renal = settings: 10 µM
CCRF-CEM leukemia = settings: 10 µM
MOLT-4 leukemia = settings: 10 µM
EKVX NSCLC = settings: 10 µM

Measured: growth

O=C(O)CCCC(=O)O
inactive: SK-MEL-2 melanoma 106% | SN12C renal 102% | UO-31 renal 87% | TK-10 renal 120% | ACHN renal 103% | CAKI-1 renal 105% | A498 renal 109% | CCRF-CEM leukemia 101% | MOLT-4 leukemia 103%

NCCCN
inactive: SK-MEL-2 melanoma 122% | SN12C renal 101% | UO-31 renal 92.6% | TK-10 renal 107% | ACHN renal 103% | CAKI-1 renal 98.3% | A498 renal 114% | CCRF-CEM leukemia 101% | MOLT-4 leukemia 112%

N#CCCc1ccc(O)cc1
inactive: SK-MEL-2 melanoma 104% | SN12C renal 107% | UO-31 renal 90.5% | TK-10 renal 113% | ACHN renal 99.9% | CAKI-1 renal 95.4% | A498 renal 104% | MOLT-4 leukemia 98.5%

CC1CCCCN1C(=S)Nc1ccc(S(=O)(=O)N2CCCCC2)cc1 (stereo not given)
inactive: SK-MEL-2 melanoma 107% | SN12C renal 109% | UO-31 renal 89.4% | TK-10 renal 107% | ACHN renal 99.8% | CAKI-1 renal 75.8% | A498 renal 70.9% | CCRF-CEM leukemia 75.9% | MOLT-4 leukemia 104%

CC1(C(=O)O)NC(C(=O)O)Cc2c1[nH]c1ccccc21 (stereo not given)
inactive: SK-MEL-2 melanoma 93.7% | SN12C renal 95.8% | UO-31 renal 79.5% | TK-10 renal 108% | ACHN renal 102% | CAKI-1 renal 96.5% | A498 renal 91.8% | CCRF-CEM leukemia 82.8% | MOLT-4 leukemia 88.8%

Cc1ccc(C(O)C2CC2)cc1 (stereo not given)
inactive: SK-MEL-2 melanoma 104% | SN12C renal 102% | UO-31 renal 88.5% | TK-10 renal 116% | ACHN renal 104% | CAKI-1 renal 91.9% | A498 renal 87.5% | CCRF-CEM leukemia 91.7% | MOLT-4 leukemia 100%

CCOC(=O)C/C(C)=N\O
inactive: SK-MEL-2 melanoma 107% | SN12C renal 98.6% | UO-31 renal 81.6% | TK-10 renal 93.4% | ACHN renal 112% | CAKI-1 renal 92.8% | A498 renal 111% | MOLT-4 leukemia 95.2%

Cc1c(O)cnc2nn(-c3ccccc3)c(=N)n12
inactive: SK-MEL-2 melanoma 94.7% | SN12C renal 97.7% | UO-31 renal 94.5% | TK-10 renal 109% | ACHN renal 96.7% | CAKI-1 renal 102% | A498 renal 106% | MOLT-4 leukemia 104%

NC(CSC(c1ccccc1)(c1ccccc1)c1ccccc1)C(=O)O (stereo not given)
active: SK-MEL-2 melanoma -15.7% | CCRF-CEM leukemia 9.95%
inactive: SN12C renal 53.6% | UO-31 renal 54.3% | TK-10 renal 59.3% | ACHN renal 57.5% | CAKI-1 renal 31% | A498 renal 48.5% | MOLT-4 leukemia 38.4%

O=[N+]([O-])c1ccc(/C=C/C=C/c2ccccc2)c(Cl)c1
inactive: SK-MEL-2 melanoma 94.3% | SN12C renal 98.3% | UO-31 renal 92.8% | TK-10 renal 121% | ACHN renal 100% | CAKI-1 renal 95% | A498 renal 88.9% | CCRF-CEM leukemia 90.7% | MOLT-4 leukemia 86.4%

C=CC(O)CCC (stereo not given)
inactive: SK-MEL-2 melanoma 122% | SN12C renal 99.5% | UO-31 renal 89.9% | TK-10 renal 102% | ACHN renal 98.5% | CAKI-1 renal 92.1% | A498 renal 108% | CCRF-CEM leukemia 98.4% | MOLT-4 leukemia 110%

C/C(=N\NC(=O)c1ccccc1N)c1ccccc1O
inactive: SK-MEL-2 melanoma 71.2% | SN12C renal 41.1% | UO-31 renal 29.3% | TK-10 renal 27.6% | ACHN renal 32.3% | A498 renal 89% | MOLT-4 leukemia 19.3%
active: CAKI-1 renal 3.89%

O=P(O)(O)OCC(O)CO (stereo not given)
inactive: SK-MEL-2 melanoma 117% | SN12C renal 98.5% | UO-31 renal 98.7% | TK-10 renal 110% | ACHN renal 101% | CAKI-1 renal 104% | A498 renal 108% | CCRF-CEM leukemia 100% | MOLT-4 leukemia 103%

O=C1OC(=O)C2C1C1(Cl)C(Cl)=C(Cl)C2(Cl)C2C(=O)OC(=O)C21 (stereo not given)
inactive: SK-MEL-2 melanoma 88.7% | SN12C renal 105% | UO-31 renal 84.4% | TK-10 renal 93% | ACHN renal 105% | CAKI-1 renal 106% | A498 renal 107% | MOLT-4 leukemia 105%

CC(=O)OCCO
inactive: SK-MEL-2 melanoma 143% | SN12C renal 98.5% | UO-31 renal 90.3% | TK-10 renal 114% | ACHN renal 105% | CAKI-1 renal 104% | A498 renal 109% | CCRF-CEM leukemia 111% | MOLT-4 leukemia 102%

Cc1ncc(C#N)c(N)n1
inactive: SK-MEL-2 melanoma 106% | SN12C renal 103% | UO-31 renal 85.7% | TK-10 renal 109% | ACHN renal 121% | CAKI-1 renal 92.9% | A498 renal 87.1% | CCRF-CEM leukemia 126% | MOLT-4 leukemia 102%

CC(C)(N)COS(=O)(=O)O
inactive: SK-MEL-2 melanoma 117% | SN12C renal 93.6% | UO-31 renal 100% | TK-10 renal 115% | ACHN renal 114% | CAKI-1 renal 103% | A498 renal 113% | MOLT-4 leukemia 96.9%

CCOC(=O)c1ccc(NC(=S)P(=O)(c2ccccc2)c2ccccc2)cc1
inactive: SK-MEL-2 melanoma 119% | SN12C renal 103% | UO-31 renal 92.9% | TK-10 renal 123% | ACHN renal 102% | CAKI-1 renal 86.3% | A498 renal 86.3% | CCRF-CEM leukemia 69.8% | MOLT-4 leukemia 52.6%

CCCCCCCCCCC(C)Br (stereo not given)
inactive: SK-MEL-2 melanoma 104% | SN12C renal 103% | UO-31 renal 91.9% | TK-10 renal 107% | ACHN renal 102% | CAKI-1 renal 98.6% | A498 renal 108% | CCRF-CEM leukemia 95.3% | MOLT-4 leukemia 95.3%

O=C(O)CSCSCC(=O)O
inactive: SK-MEL-2 melanoma 94.8% | SN12C renal 104% | UO-31 renal 92.3% | TK-10 renal 93.6% | ACHN renal 101% | CAKI-1 renal 96.9% | A498 renal 80.4% | MOLT-4 leukemia 101%

COCCCNC(=O)c1nnn2c1nc(N)c1cc(Cl)ccc12
inactive: SK-MEL-2 melanoma 74.2% | SN12C renal 101% | UO-31 renal 71.7% | TK-10 renal 105% | ACHN renal 104% | CAKI-1 renal 80.6% | A498 renal 96.4% | MOLT-4 leukemia 79.6%

C=CCCCCCCCCCOC(C)=O
inactive: SK-MEL-2 melanoma 98.5% | SN12C renal 98.8% | UO-31 renal 92.4% | TK-10 renal 91.5% | ACHN renal 110% | CAKI-1 renal 104% | A498 renal 111% | CCRF-CEM leukemia 101% | MOLT-4 leukemia 103%

COC(=O)c1ccccc1N(C)C
inactive: SK-MEL-2 melanoma 99.4% | SN12C renal 103% | UO-31 renal 87.5% | TK-10 renal 94.8% | ACHN renal 113% | CAKI-1 renal 96.2% | A498 renal 79.6% | CCRF-CEM leukemia 95.5% | MOLT-4 leukemia 90.1%

CCCCCCCCCCC1CO1 (stereo not given)
inactive: SK-MEL-2 melanoma 118% | SN12C renal 102% | UO-31 renal 82.2% | TK-10 renal 112% | ACHN renal 109% | CAKI-1 renal 104% | A498 renal 108% | CCRF-CEM leukemia 97.2% | MOLT-4 leukemia 105%

CC(=Nc1ccccc1)C1=C(O)C(Cc2cccc(F)c2)NC1=O (stereo not given)
active: A498 renal 0.117% | CCRF-CEM leukemia 6.2% | MOLT-4 leukemia -12.4%
inactive: SK-MEL-2 melanoma 13.1% | SN12C renal 29.7% | UO-31 renal 35.9% | TK-10 renal 44.4% | ACHN renal 26.4% | CAKI-1 renal 37.2%

CCOC(=O)C1=C(Nc2ccc(Br)cc2)C(=O)N(CC)C1
inactive: SK-MEL-2 melanoma 124% | SN12C renal 86% | UO-31 renal 84.1% | TK-10 renal 101% | ACHN renal 92.4% | CAKI-1 renal 88.2% | A498 renal 90.9% | MOLT-4 leukemia 103%

O=C(O)CNC(=O)c1ccccc1
inactive: EKVX NSCLC 93.4%

N=c1c(C(=O)OCc2ccccc2)ncc(CCl)n1O
inactive: EKVX NSCLC 101% | SN12C renal 88.6% | UO-31 renal 83.5% | TK-10 renal 106% | ACHN renal 94.6% | CAKI-1 renal 92.2% | A498 renal 103% | CCRF-CEM leukemia 94% | MOLT-4 leukemia 97.8%

O=C(CN1CCNCC1)N1CCOCC1
inactive: EKVX NSCLC 107% | SN12C renal 104% | UO-31 renal 84.6% | TK-10 renal 110% | ACHN renal 110% | CAKI-1 renal 101% | A498 renal 116% | CCRF-CEM leukemia 100% | MOLT-4 leukemia 81.6%

COC(=O)/C=C/C(=O)NC(N)=O
inactive: SK-MEL-2 melanoma 85.2% | SN12C renal 101% | UO-31 renal 91.5% | TK-10 renal 102% | ACHN renal 99.4% | CAKI-1 renal 99.2% | A498 renal 98.6% | MOLT-4 leukemia 100%

O=C(NCc1ccco1)Nc1c(Cl)cc(Cl)cc1Cl
inactive: SK-MEL-2 melanoma 75.5% | SN12C renal 96.9% | UO-31 renal 84% | TK-10 renal 105% | CAKI-1 renal 89.1% | A498 renal 99.5% | MOLT-4 leukemia 108%

O=C1C=CC(=O)N1c1ccc(I)cc1Cl
inactive: SK-MEL-2 melanoma 114% | SN12C renal 101% | UO-31 renal 94% | ACHN renal 104% | A498 renal 99.1% | CCRF-CEM leukemia 85.9% | MOLT-4 leukemia 128%

CCC/C=C(\C)C(C)(C#N)C(=O)OCC (stereo not given)
inactive: SK-MEL-2 melanoma 105% | UO-31 renal 100% | TK-10 renal 108% | ACHN renal 106% | CAKI-1 renal 92.3% | A498 renal 98.9% | CCRF-CEM leukemia 90.4%

CCN(CC)c1ccc2nc3ccc(=[N+](CC)CC)cc-3oc2c1
inactive: UO-31 renal 56% | CAKI-1 renal 34.9% | A498 renal 74.4% | CCRF-CEM leukemia 11.2%
active: EKVX NSCLC 8.19% | SN12C renal 0.99% | TK-10 renal -26.1% | ACHN renal 8.56% | MOLT-4 leukemia -21.4%

C[C@@H](c1ccccc1)[C@@H](C(=O)O)c1ccccc1
inactive: SK-MEL-2 melanoma 99.5% | SN12C renal 98.1% | UO-31 renal 91.2% | ACHN renal 96.4% | CAKI-1 renal 99.1% | A498 renal 96.7% | CCRF-CEM leukemia 98.9% | MOLT-4 leukemia 102%
